Screening results from PubChem.
ATXN viability: Viability Counterscreen for Primary qHTS for Inhibitors of ATXN expression; S2 cells (HEK-293 line with an ATXN2-luciferase reporter) viability, CellTiter-Fluor protease fluorescence, 24 h; Potency, µM (top dose mostly 56.7 µM), hits mostly cytotoxic; 400,000 compounds, 0.49% hits; AID 651635, 2014; note: potency is the fitted concentration of half-maximal effect; nearly all actives have a fitted effect of over 40% in size
PINK1 modulator: A Quantitative High throughput Screen to Identify Chemical Modulators of PINK1 Expression. PINK1 immunofluorescence, high-content cytometry, 24 h. Potency, µM (doses to about 76.6 µM), for inactives: at the top dose activation (PINK1 increase), usual class: activators. 410,000 compounds, 0.2% hits. AID 624263, 2012; active = well fitted activation curve with a large enough effect; inconclusive = small, poorly fitted or top-dose-only effect; cell line not stated here; note: potency is the fitted concentration of half-maximal effect; % of control where 0% means no effect; nearly all actives have a fitted effect of over 65% in size
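Cells are seeded, rested 12 hours, then given compound at five concentrations or DMSO for 24 hours. After fixation, blocking and antibody staining, PINK1 amount and mitochondrial localization are scored; CCCP serves as control.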
IL1B secr inh: qHTS for Inhibitors of Inflammasome Signaling: IL-1-beta AlphaLISA Primary Screen | activity change, % at 57.5 µM | AID 743279, 2014 | THP-1 LPS/ATP IL-1B secretion, AlphaLISA, 16 h; active compounds read low | 360,000 compounds, 4.7% hits; in the data active = activity change below about -50%; inconclusive = mostly about -30% to -49%; note: % is set by controls: 0 for no effect and ±100 for the full control effect
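THP-1 cells pretreated 1 hr with compounds (up to 57.5 uM final), then stimulated with LPS (250 ng/mL final) plus ATP (1.25 mM final); secreted IL-1B measured by AlphaLISA after 16 hr, decreased signal indicating inhibition.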
ATXN2 expr inh: Primary qHTS for Inhibitors of ATXN expression; HEK-293 ATXN2-luciferase reporter, luminescence, 24 h; 360,000 compounds, 0.72% hits; Potency, µM (doses to about 57 µM), without a hit: at the highest dose activity change, negative = inhibition, most hits filed as inhibitors; note: potency is the fitted concentration of half-maximal effect; % is set by controls: 0 for no effect and ±100 for the full control effect; nearly all actives have a fitted effect of over 55% in size
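qHTS (up to 57 uM final) was run with 24 h compound exposure of reporter cells at 37 °C. Each well was multiplexed: SteadyGlo luminescence measured ATXN2-luciferase expression after a fluorogenic Gly-Phe-AFC viability readout (25 uM final).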
MCF10A rerep: A quantitative high throughput screen for small molecules that induce DNA re-replication in MCF 10a normal breast cells; AID 624296, 2012; MCF 10A DNA re-replication, Hoechst nuclear intensity, 48 h; Potency, µM (series often up to 46.1 µM), for inactives: at the highest dose activity, positive = re-replication, actives largely listed as activators; 350,000 compounds, 2.9% hits; note: potency is the fitted concentration of half-maximal effect; % of control where 0% means no effect; nearly all actives have a fitted effect of over 50% in size
SW480 rerep: A quantitative high throughput screen for small molecules that induce DNA re-replication in SW480 colon adenocarcinoma cells; Potency, µM (titrated, usually from 46.1 µM), without a hit: at the top dose re-replication activation, most hits filed as activators; AID 624297, 2012; 340,000 compounds, 1.8% hits; SW480 DNA re-replication, Hoechst DNA content imaging, 48 h; note: potency is the fitted concentration of half-maximal effect; % of control where 0% means no effect; nearly all actives have a fitted effect of over 55% in size
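250 cells/well; 23 nL cpd via pin tool; 48 hr, 37 C, 5% CO2; Hoechst 40 min; imager read of total nuclear intensity, ex 405/em 500-530 nm.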
The depositor's hits bear a star; i = inactive; u = inconclusive; x = no result shown; [ ] = dose if it differs, or a comment. In the library only some 7.1% were active in any assay of this set; here they are far more common. Unless noted, calls come from the whole dose curve; as a rule, active = well fitted curve in the direction sought with a large enough effect; inconclusive = small, poorly fitted or top-dose-only effect, or another doubt; inactive = no such curve, though single readings can be large; an effect the other way counts as inactive or inconclusive.

SMILES	ATXN viability	PINK1 modulator	IL1B secr inh	ATXN2 expr inh	MCF10A rerep	SW480 rerep
CC(C)Cc1nnc(NC(=O)c2cc3c(s2)CCC3)s1	i	-0.2%	1.5	42.2%	23.1µM*	23.1µM*
COc1ccc(-n2ccnc(NCCc3ccc(S(N)(=O)=O)cc3)c2=O)cc1	i	0.0%	x	1.9%	x	x
CCOc1cc(N2CCOCC2)c(OCC)cc1NC(=O)c1cc(S(=O)(=O)N2CCOCC2)ccc1Cl	u	10.7%	3.0	-6.5%	u	u
CCOc1ccc2[nH]c(=O)c(CN(CCN3CCCC3)C(=S)Nc3ccccc3OCC)cc2c1	u	2.2%	-101.5*	-33.7%	u	-25.2%
C1Cc2[nH]nc(-c3nn[nH]n3)c2C1	x	x	x	-7.1%	x	x
COc1cc(C(=O)NCC(=O)N/N=C/c2ccc(-c3cccc([N+](=O)[O-])c3)o2)cc(OC)c1OC	i	4.0%	-84.7*	-1.7%	3.5%	-2.4%
Cc1cccc(NC(=O)c2ccc(Cn3nc(N4CCN(c5ccccc5)CC4)ccc3=O)o2)c1C	u	0.3%	x	u	x	x
CN(C)c1nc(Cc2ccc(NC(=O)c3ccc4ccccc4c3)cc2)nc(Cl)c1CC(=O)O	x	x	x	-1.2%	x	x
CCOC(=O)c1ccc(NC(=O)NCCOCCn2c(=O)oc3ccccc32)cc1	i	1.0%	x	-17.9%	x	x
CCCC(=O)NC(c1ccc(Cl)cc1)c1ccc2cccnc2c1O (configuration not stated)	u	7.5%	108.3	7.08µM*	u	2.91µM*
CC1C(c2ccccc2)N(C)C(c2ccccc2)C(C)C1(O)C#Cc1ccccc1 (configuration not stated)	u	31.6µM*	-65.1*	-30.1%	23.1µM*	4.2%
CC(=O)c1ccc(-c2cc(F)cc3c2OC(CNC(=O)C(C)N2CCOCC2)C3)s1 (configuration not stated)	i	1.5%	x	x	x	x
CCCCOc1c(Cl)cc(CNC(C)(C)CO)cc1OCC	u	-0.4%[38.3 µM]	-10.0	-11.7%	-1.1%	0.8%
O=C1NC(=O)C(=Cc2ccc(-c3ccc(F)cc3O)o2)S1	x	x	x	25.6%	x	x
COc1ccccc1N(CC(O)COc1c(C)cc(C)cc1C)S(=O)(=O)c1ccccc1 (configuration not stated)	u	17.7%	-56.3*	-17.2%	u	u
COc1ccc(N2CCc3c(C)nc4c(OC)cccc4c32)cc1	u	29.6%	-95.9*	-19.1%[11.3 µM]	u	u
O=C(Nc1ccncc1)Nc1ccc(Cl)cc1	i	-1.4%	-94.4*	6.8%	0.5%	-1.0%
COc1cccc(C(=O)Nc2cccc(C(=O)OCc3cc(=O)n4nc(C5CC5)sc4n3)c2)c1	u	-1.6%	x	4.6%	x	x
c1ccc2oc(-c3[nH]ncc3CN3CCC(N4CCSCC4)CC3)cc2c1	i	-0.7%	x	-28.3%	23.1µM*	-6.3%
Cn1cc(CN2CCCC(CO)(Cc3ccccc3)C2)c2ccccc21 (configuration not stated)	i	1.5%	-58.9*	-0.5%[11.3 µM]	20.4%	3.6%
CCc1noc(C)c1C(=O)Nc1nc(-c2cccs2)cs1	i	7.4%	38.4	32.5%	14.2%	-43.7%
Cc1cc(C)cc(NC(=O)Cn2c3ncccc3c(=O)n2-c2ccc(C)c(C)c2)c1	x	1.0%	x	x	x	x
COc1cc(OC)cc(C(=O)OC/C(O)=C(\C#N)c2nc3ccccc3[nH]2)c1	i	9.9%	40.9	-25.5%	20.6µM*	u
